From PubChem
GLP1R inv ag = inverse agonists of human GLP-1 receptor. P43220. HEK293 GLP-1R CRE-luciferase, luminescence, 24 h; GLP-1R form is constitutively active. 410,000 tested, 1.6% active. Potency, µM (highest dose often 38.3 µM), for the others: at the highest dose activity change, negative = inhibition, most hits filed as inhibitors; also: % is scaled to controls: 0 for no effect and ±100 for the full control effect; nearly all actives have a fitted effect of over 55% in size
Target sequence (P43220 whole entry, looked up): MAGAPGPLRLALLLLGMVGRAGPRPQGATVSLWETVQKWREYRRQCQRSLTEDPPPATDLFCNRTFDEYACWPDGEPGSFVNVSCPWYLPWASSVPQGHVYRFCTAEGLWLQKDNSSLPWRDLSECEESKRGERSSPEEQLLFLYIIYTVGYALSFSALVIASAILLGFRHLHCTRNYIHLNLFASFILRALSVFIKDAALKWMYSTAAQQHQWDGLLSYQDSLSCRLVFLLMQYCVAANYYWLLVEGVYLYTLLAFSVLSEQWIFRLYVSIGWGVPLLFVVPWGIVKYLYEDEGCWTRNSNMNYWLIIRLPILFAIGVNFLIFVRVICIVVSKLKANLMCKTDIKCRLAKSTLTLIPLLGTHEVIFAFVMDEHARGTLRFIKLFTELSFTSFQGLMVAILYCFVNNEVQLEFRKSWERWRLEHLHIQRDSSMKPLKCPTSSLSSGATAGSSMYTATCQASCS
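Inverse agonists were sought by their lowering of basal cAMP reporter luciferase output in HEK293 cells stably carrying constitutively active human GLP-1R, after 24 h compound treatment.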
GLP1R ag = GLP-1 receptor (human) agonism | P43220 | HEK293 GLP-1R CRE-luciferase, luminescence, 4-6 h; cells express a hypersensitive GLP-1R form | Potency, µM (top dose mostly 45.6 µM), inactives show at the top dose activation, actives largely listed as activators | 380,000 tested, 0.007% active | AID 624172; also: % of control where 0% means no effect
Glioma ERSR ind = inducers of ER stress response in human glioma cells | U87-MG GRP78 promoter luciferase reporter, 16 h | Potency, µM, without a hit: at the highest dose activation, hits mostly activators | 420,000 tested, 0.02% active; also: series mostly up to about 76 µM; % of control where 0% means no effect; nearly all actives have a fitted effect of over 35% in size
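Stably transfected U87-MG human glioma cells carrying a GRP78-based luminescent sensor were seeded at 1000 cells/well, pin-dosed with compounds and incubated 16 h. Luciferase reagent was then added, and end-point luminescence was read after 10 min at room temperature.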
PTHR1 agonist = PTHR1 (human) receptor agonism; Potency, µM (series often up to 115 µM), for inactives: at the top dose activation, hits mostly activators; 410,000 tested, 0.075% active; HEK293 GP2 PTHR1 cells, GloSensor cAMP luminescence, 1 h; Q03431; also: nearly all actives have a fitted effect of over 55% in size
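HEK-293-derived GP2 cells expressing PTHR1 and a GloSensor cAMP reporter, 3,000/well, plated overnight, given luciferin plus IBMX (each 0.5 mM as added) for 1 h at 37 °C, then compound for 1 h at 37 °C. Luminescence was read after 15 min at room temperature.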
GLS inhibitor = blocks human kidney-isoform glutaminase activity. AID 624170. Potency, µM (top dose mostly 45.5 µM), for inactives: at the top dose activity change, negative = inhibition, actives largely listed as inhibitors. 410,000 tested, 0.21% active. GLS enzymatic activity, qHTS titration. O94925; also: % is scaled to controls: 0 for no effect and ±100 for the full control effect
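Human kidney-isoform GLS in 45 mM KH2PO4 pH 8.2, 0.02% Tween-20, with compound, started with 1mM L-Glutamine (added stock). Glutamate oxidase/HRP/Amplex red coupled fluorescence read at start and after 30 min at RT.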
12-LOX inh = blocks human arachidonate 12S-lipoxygenase; P18054; purified 12hLO, xylenol orange hydroperoxide absorbance; Potency, µM (top dose mostly 108 µM), for inactives: top-dose activity change, negative = inhibition, hits mostly inhibitors; 580,000 tested, 1.1% active; AID 1671190; also: % is scaled to controls: 0 for no effect and ±100 for the full control effect
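Hydroperoxide product was detected by ferrous iron/xylenol orange as the 573 to 405 nm absorbance ratio. Arachidonic acid at 40 uM (final) was turned over for 30 min at room temperature by 150 nM human 12hLO, pH 7.0 Hepes buffer, after 15 min compound preincubation.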
Active calls of the source: *; i = inactive; ? = inconclusive; nt = no result shown; [ ] = remark or other dose. Hits are enriched below; roughly 2.3% of the tested compounds scored in any of these assays. Calls follow the shape of the dose curve; as a rule, active = well fitted curve in the direction sought with a large enough effect; inconclusive = small, poorly fitted or top-dose-only effect, or another doubt; inactive = no such curve, though single readings can be large; an effect the other way counts as inactive or inconclusive. Potency is read from the fitted curve at half-maximal effect.

SMILES	GLP1R inv ag	GLP1R ag	Glioma ERSR ind	PTHR1 agonist	GLS inhibitor	12-LOX inh
COc1ccc(-c2c(C)c3cc(OC(=O)C(C)C)ccc3oc2=O)cc1	nt	nt	nt	nt	nt	15%
O=c1c2ccccc2nc(COc2ccccc2)n1/N=C/c1ccc(O)c(O)c1	?	12%	8%	-26%	23%	3.5µM*
FC(F)(F)Sc1ccc(NC(=S)NCc2ccccc2)cc1	?	-5%	-2%	-14%	-3%	40µM*
CSc1cccc(NC(=S)NCCSc2ccc(Cl)cc2)c1	nt	nt	nt	nt	nt	35µM*
O=C1c2c(O)cccc2Cc2cccc(O)c21	12%	-2%	-6%	-2%	-6%	nt
COc1cccc(CN2CCC(N(CCc3ccccc3)Cc3ccccc3)CC2)c1OC	10µM*	-9%	-7%	i	17%	?
Cc1ccc(N(CC(=O)Nc2cc(Cl)ccc2Oc2ccccc2)S(C)(=O)=O)c(C)c1	7.1µM*	-4%	-4%	-47%[57.5 µM]	1%	23%
CCN(Cc1cc2ccccc2[nH]c1=O)S(C)(=O)=O	nt	nt	nt	nt	nt	2%
CC(Sc1nnc(CN2CCCC2)n1Cc1ccccc1)C(=O)Nc1ccccc1 (configuration not stated)	7.9µM*	11%	-5%	-4%	5%	?
CSc1nnc(N2C(=O)C(O)=C(C(=O)c3ccco3)C2c2cccc(Cl)c2)s1 (configuration not stated)	4%	-2%	-12%	-22%	?	40µM*
O=C(NCCC(=O)N1CCN(c2ccccc2O)CC1)c1ccc(Cl)cc1	-21%	-5%	-2%	-59%	18%	?
Cc1cccnc1Nc1nc(-c2ccc(O)c(O)c2)cs1	19%	3%	?	-19%	?	2.8µM*
N#CC1=C2SCN(c3ccc(F)cc3)CN2C(=O)CC1c1cccc(F)c1 (configuration not stated)	-20%	0%	2%	-7%	5%	6.3µM*
Cc1ccc([N+](=O)[O-])c(OCCCN2CCC(Cc3ccccc3)CC2)c1	?	-8%	-2%	-84%	15%	-46%
CN(CC(=O)Nc1c(Cl)cccc1Cl)C(=O)CNC(=O)c1cccs1	nt	nt	nt	nt	nt	26%
CCC1(c2ccccc2)SC(N)=NC1=O (configuration not stated)	0%	-4%	-4%	i	0%	-2%
COc1ccc(OC)c(/C=N/NC(=S)NCCc2ccccc2)c1	?	?	-2%	-7%	6%	45µM*
COc1ccc(NC(=O)c2cc[n+]([O-])cc2)cc1	nt	nt	nt	nt	nt	33%
CCOC(C)C(=O)NCCc1cccs1 (configuration not stated)	nt	nt	nt	nt	nt	-2%
O=C(OCc1cccc(C(F)(F)F)c1)c1cc([N+](=O)[O-])ccc1N1CCOCC1	10µM*	23%	-7%	-26%	-14%	-11%
COC(=O)c1c(NC(=O)CC2Nc3ccccc3NC2=O)sc(C)c1C (configuration not stated)	-1%	12%	-2%	i	?	11%
Cc1cc(CNC(=O)c2ccc(CN3CCCCC3)cc2)ccc1F	nt	nt	nt	nt	nt	-9%
CCCSc1nc2c(c(=O)[nH]1)C(c1ccncc1)C(C(=O)OC)=C(C)N2 (configuration not stated)	nt	nt	nt	nt	nt	-17%
CC1(C)CC(C(CCN(Cc2ccccc2)C(=O)c2ccco2)c2ccc(F)cc2)CCO1 (configuration not stated)	7.9µM*	-29%	-12%	-7%	2%	?
O=C(NCc1ccccc1)C(c1ccc(-c2ccccc2)cc1)n1c(=O)c(-c2ccco2)nc2ccccc21 (configuration not stated)	-4%	nt	nt	i	nt	14µM*
SMILES	GLP1R inv ag	GLP1R ag	Glioma ERSR ind	PTHR1 agonist	GLS inhibitor	12-LOX inh
O=C(O)CCC(=O)NNc1nc2ccccc2nc1-c1ccccc1	10%	0%	11%	-16%	11µM*	?
Cc1ccc(C(C)C)c(OCc2n[nH]c(=S)n2Cc2ccc(Cl)cc2)c1	nt	nt	nt	nt	nt	28µM*
NC(=O)C1CN(CC(=O)Nc2cc(Cl)ccc2Cl)c2ccccc2O1 (configuration not stated)	nt	nt	nt	nt	nt	5%
O=C(NC1CCCN(Cc2ccc(Cl)cc2)C1)c1ccnc(Cl)c1 (configuration not stated)	?	20%	-1%	-13%	-3%	?
CCOC(=O)c1c(-c2ccccc2)oc2ccc(OCC(O)CNCCN(C)C)cc12 (configuration not stated)	5µM*	12%	-9%	-9%	13%	-6%
CN(C(=O)CC1C(=O)NCCN1Cc1cccc(F)c1F)C1CCOCC1 (configuration not stated)	15%	0%	-4%	i	4%	7.1µM*
O=C(NCC(O)COc1ccc([N+](=O)[O-])cc1)Nc1ccccc1 (configuration not stated)	-20%	9%	5%	-7%	2%	145%
CC12CCC(C(=O)NNc3ccc([N+](=O)[O-])cc3)(OC1=O)C2(C)C (configuration not stated)	?	-1%	4%	i	20%	101%
O=C(NNS(=O)(=O)c1ccccc1)c1ccc(O)cc1	-5%	-5%	-2%	-2%	26%	8%
Cc1ccc(N(Cc2ccccc2)C(=O)c2ccc(Cl)c(S(=O)(=O)N3CCOCC3)c2)cc1	11µM*	2%	-1%	-31%	0%	4%
Cc1cc(C)[n+]2n1C(=O)C(c1ccccc1)=C2[O-]	12%	4%	6%	-11%	-4%	-5%
CC(C)NC(=O)CCn1cnc2sc3c(c2c1=O)CCCC3	nt	nt	nt	nt	nt	-5%
FC(F)(F)c1cccc(Cc2noc(CN3CCC(c4ccncc4)CC3)n2)c1	2.5µM*	27%	-2%	-36%	-6%	1%
COc1ccc2c(c1)c(CCNNC(=O)C(C)(C)C)c(C)n2C(=O)c1ccc(Cl)cc1	10µM*	5%	-3%	-43%	8%	2%
Cc1ccc(C)c(Nc2nnc(-c3ccc(C)c(S(=O)(=O)NCC4CCCO4)c3)c3ccccc23)c1 (configuration not stated)	11µM*	nt	-2%	-31%	14%	-17%
